BJeLR lethal: BJeLR cell viability loss | 300,000 tested, 0.17% active | BJeLR (HRASV12) viability, CellTiter-Glo ATP luminescence, 48 h | AID 1554 | inhibition, % (no concentration beside the values); in the data active = inhibition above about 50%; inconclusive = no clear call, values can overlap the other calls
PrP UTR inh: inhibition of PrP 5' UTR reporter expression. cell-based PrP 5' UTR mRNA reporter, plate reader. inhibition, % (test concentration not listed). 340,000 tested, 0.35% active. AID 488862; in the data active = inhibition above about 52%
PrPC TRFRET: cell surface PrPC inhibition, primary TR-FRET screen. P04156. TR-FRET read-out. inhibition, % at 13.8 µM. 370,000 tested, 0.43% active. AID 720596; in the data active = inhibition above about 24%
MazEF act: activators of E. coli MazEF toxin-antitoxin RNase | P0AE70 | FAM/BHQ RNA-DNA oligo cleavage fluorescence, 5 h | activation, % at 20 µM | 350,000 tested, 0.32% active | AID 504720; in the data active = activation above about 50%
Target sequence (P0AE70 whole entry, looked up): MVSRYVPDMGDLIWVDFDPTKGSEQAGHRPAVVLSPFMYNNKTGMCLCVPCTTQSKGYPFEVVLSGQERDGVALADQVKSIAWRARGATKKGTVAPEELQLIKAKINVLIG
DUSP3 inh: DUSP3 (human) phosphatase inhibition; P51452; recombinant VHR phosphatase, pNPP absorbance; inhibition, % at 13.3 µM; 290,000 tested, 0.52% active; AID 1654; in the data active = inhibition above about 50%
Target sequence (P51452 whole entry, looked up): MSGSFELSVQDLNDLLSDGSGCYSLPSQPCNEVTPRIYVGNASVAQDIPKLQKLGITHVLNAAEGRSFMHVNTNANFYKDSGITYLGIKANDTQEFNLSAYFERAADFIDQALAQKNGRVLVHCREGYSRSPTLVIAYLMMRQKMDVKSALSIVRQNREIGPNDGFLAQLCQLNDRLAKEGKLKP
PfHsp40 rescue: rescue of PfHsp40-mediated yeast toxicity. S. cerevisiae expressing PfHsp40, growth rescue, ATP luminescence. growth rescue, % at 12.5 µM. 340,000 tested, 0.68% active. AID 504582; in the data active = growth rescue above about 28%, passing the limit was not always enough; inconclusive = no clear call, values can overlap the other calls;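 also: yeast W303a lacking pdr1 and pdr3 grown in galactose medium; growth measured after three days at 30 °C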
PrP UTR cherry: prion 5' UTR mRNA inhibition, cherry-pick retest | shares compounds with PrP UTR inh | cell-based prion protein 5' UTR reporter, plate reader | inhibition, % at 2.5 µM | 1,100 tested, 48% active | AID 504592; in the data active = inhibition above about 54%; inconclusive = no clear call, values can overlap the other calls
Large screens that a line does not name were inactive (follow-up assays come after a bar, where shown). Sampled rows, rich in hits. Any-hit rate of the full collection: about 2.1%.

Cc1cccc(C(O)c2ncc(-c3ccc(Cl)cc3)[nH]2)c1C (configuration not stated)	none (no result: BJeLR lethal, PrP UTR inh, MazEF act, DUSP3 inh, PfHsp40 rescue)
Cc1cc2c(cc1C)CSC(c1ccccc1O)SC2	none
CCn1c(SCC(=O)c2cccs2)nnc1-c1cccs1	none
Cc1ccc(NC(=O)O/N=C/c2c(C)nn(C(C)(C)C)c2C)cc1Cl	PrP UTR inh 88 | PrP UTR cherry 87
COc1ccc2c3c(cccc13)C(=O)N(O)C2=O	none
CN[C@@H](CO)C(=O)NC[C@H]1O[C@@H](n2cc(C)c(=O)[nH]c2=O)C[C@@H]1O	none (no result: BJeLR lethal, PrP UTR inh, DUSP3 inh, PfHsp40 rescue)
COc1ccc(C(=O)NC(=O)Nc2cc(C)ccn2)cc1	PrP UTR inh 61 | PrP UTR cherry 64
Cc1ccc(C(C[N+](=O)[O-])Sc2ccc(N)cc2)cc1 (configuration not stated)	none
O=[N+]([O-])c1cccc(C=NNc2ccc3ccccc3n2)c1O	PrP UTR inh 56, PfHsp40 rescue 241 (no result: BJeLR lethal, DUSP3 inh) | PrP UTR cherry inactive
CC(C)Oc1ccc(C(=O)Nc2nc3ccccc3[nH]2)cc1	PrP UTR inh 61 | PrP UTR cherry 62
CCOCCCNC(=O)c1cc(Cl)c(NC(=O)C2=C(C)OCCS2)cc1OC	none
Cc1cc(C(=O)COC(=O)c2cccnc2Cl)c(C)n1CC1CCCO1 (configuration not stated)	PrP UTR inh 59 | PrP UTR cherry inactive
Cc1cc(C(=O)COC(=O)c2ccccc2O)c(C)n1Cc1cccs1	PrP UTR inh 91 | PrP UTR cherry 80
COc1ccc(OC)c(/C=N/n2c(C)nc3ccccc3c2=O)c1	none (no result: PrP UTR inh, DUSP3 inh, PfHsp40 rescue)
Cc1nn(CCCC(=O)Nc2cccnc2Cl)c(C)c1[N+](=O)[O-]	PrP UTR inh 52 | PrP UTR cherry inactive
CCN(CC(=O)NCC1CCCO1)S(=O)(=O)c1ccc(Cl)cc1 (configuration not stated)	none
Cc1nc2ccccc2n1CC(=O)OCC(=O)NCc1ccccc1	none
O=C(CN1CCN(S(=O)(=O)c2ccc(F)c(Cl)c2)CC1)N1CCOCC1	none (no result: BJeLR lethal, DUSP3 inh)
O=c1cc(-c2ccc(Cl)c(Cl)c2)[nH][nH]1	PrP UTR inh 57 | PrP UTR cherry inactive
COCCOC(=O)C(C#N)c1nc2ccccc2nc1N1CCCC1 (configuration not stated)	none
O=C(O)CSCC(=O)Nc1ccc(C2CCCCC2)cc1	PrP UTR inh 53 | PrP UTR cherry 54
Cc1ccc(-c2cn3nc(C)c(C)nc3n2)cc1	PrP UTR inh 67 | PrP UTR cherry 65
CC(=NNC(=S)Nc1ccccc1)c1ccccn1	none (no result: BJeLR lethal, PrP UTR inh, DUSP3 inh, PfHsp40 rescue)
Cc1nn(-c2nc3ccccc3[nH]2)c(=O)c2ccccc12	BJeLR lethal 90, PrP UTR inh 93 | PrP UTR cherry 95
COC(=O)Cc1ccc(NC(=O)c2ccc(C(C)(C)C)cc2)cc1	PrP UTR inh 79 | PrP UTR cherry 65
COc1cccc(CN(C)C(=O)C2CCN(S(=O)(=O)c3cccs3)CC2)c1OC	none (no result: BJeLR lethal, DUSP3 inh)
Oc1ccc(/C=N/N=C(c2ccccc2)c2ccccc2)c(O)c1O	none (no result: BJeLR lethal)
O=C1/C(=C/c2ccc(Br)cc2)Oc2cc(O)ccc21	none
COc1ccc2nc(Nc3nc(CSc4nc5ccccc5s4)cc(=O)[nH]3)nc(C)c2c1	none (no result: PrP UTR inh, PrPC TRFRET, MazEF act, DUSP3 inh, PfHsp40 rescue)
CC(C)(C)OC(=O)C[C@@H]1C/C=C\C[C@H](CC(=O)N(CCO)Cc2ccccc2)C(=O)N[C@H](C(C)(C)C)COC1=O	PrP UTR inh 60 (no result: BJeLR lethal, DUSP3 inh) | PrP UTR cherry inactive
COc1cc(SC)ccc1C(=O)Nc1ccc(Cl)cn1	PrP UTR inh 60 | PrP UTR cherry 55
Cc1cc(C(=O)COC(=O)c2ccccc2Br)c(C)n1CC1CCCO1 (configuration not stated)	PrP UTR inh 77 | PrP UTR cherry 71
Cc1cc2nccnc2cc1C	none (no result: BJeLR lethal, DUSP3 inh)
O=C(Nc1nc2ccccc2[nH]1)c1ccccc1F	BJeLR lethal 85, PrP UTR inh 85 | PrP UTR cherry 85
Cc1ccsc1C(=O)OCC(=O)c1cc(C)n(C)c1C	PrP UTR inh 59 (no result: BJeLR lethal, DUSP3 inh) | PrP UTR cherry 63
COC(=O)c1sccc1NC(=O)Nc1cccc(C(C)=O)c1	none (no result: BJeLR lethal)
NC(=O)c1nsc(C(=O)N(CC(=O)NCc2ccc3c(c2)OCO3)C2CCCC2)c1N	PrP UTR inh 76 | PrP UTR cherry inactive
COc1ccc(-n2ncc3c(SCC(=O)N4CCN(c5ccccc5OC)CC4)ncnc32)cc1	PrP UTR inh 64 | PrP UTR cherry inactive
O=C(/C=C/c1ccc(F)cc1)c1ccccc1Br	none
O=c1c2ccccc2cnn1CCOc1ccccc1	PrP UTR inh 71 | PrP UTR cherry 70
CCn1c(C)cc(C(=O)COC(=O)c2ccccc2[N+](=O)[O-])c1C	PrP UTR inh 94 (no result: BJeLR lethal, PrPC TRFRET, DUSP3 inh) | PrP UTR cherry 97
Cc1ccc2cc(CN(Cc3cccs3)Cc3nnnn3CC3CCCO3)c(=O)[nH]c2c1 (configuration not stated)	none
CC(=O)c1c(C)[nH]c(C(=O)OCC(=O)N2CCN(c3ccccc3)CC2)c1C	none (no result: BJeLR lethal, PrP UTR inh, DUSP3 inh, PfHsp40 rescue)
COc1ccc(NC(=O)Cn2c(=O)n(CC3CCCO3)c(=O)c3cc(OC)c(OC)cc32)cc1OC (configuration not stated)	PrP UTR inh 58 | PrP UTR cherry inactive
COc1ccc(/C=C/CN2CCN(Cc3ccccc3)C(CCO)C2)cc1 (configuration not stated)	PrP UTR inh 76 | PrP UTR cherry inactive
C(=N\Nc1nc2ccccc2[nH]1)/c1ccccc1	PrP UTR inh 55 | PrP UTR cherry inactive
Cc1ccc(-c2cc3onc(-c4ccccc4)c3c(=O)n2C)cc1	PrP UTR inh 61 (no result: BJeLR lethal, DUSP3 inh) | PrP UTR cherry inactive
NC(=O)C1CCN(C(=O)c2ccc(Cl)c(S(=O)(=O)N3CCc4ccccc43)c2)CC1	none (no result: BJeLR lethal, PrP UTR inh, DUSP3 inh, PfHsp40 rescue)
C=CCn1c(C)cc(C(=O)COC(=O)c2ccc(N)c([N+](=O)[O-])c2)c1C	none
CCOc1ccc(-n2c(SCC(=O)Nc3ccccc3-c3ccccc3)nnc2-c2cccs2)cc1	none (no result: BJeLR lethal, PrP UTR inh, MazEF act, DUSP3 inh, PfHsp40 rescue)
COCCn1c(C)cc(C(=O)COc2ccc(C)nc2[N+](=O)[O-])c1C	none
O=C(Nc1c(-c2ccccc2)[nH][nH]c1=O)c1ccc(Br)cc1	none (no result: BJeLR lethal, PrP UTR inh, MazEF act, DUSP3 inh, PfHsp40 rescue)
COc1ccc(OC)c(NC(=O)C2(C)CCN2Cc2ccc(SC)cc2)c1 (configuration not stated)	none (no result: BJeLR lethal, PrP UTR inh, MazEF act, DUSP3 inh, PfHsp40 rescue)
